Screening data from PubChem.
Rows were chosen to be rich in hits. Some 6.5% of all compounds tested hit in one or more screens of this group.
Lassa entry inh – qHTS for Inhibitors of binding or entry into cells for Lassa Virus; Lassa virus pseudotype entry inhibition, cell reporter; AID 540256, 2011; Potency, µM (series often up to 37.9 µM), usual class: inhibitors; actives 1.2% (n = 300,000); calls by dose curve; tested in HEK293 cells; also: nearly all actives have a fitted effect of over 50% in size
HCMV inh – qHTS Assay for inhibitors of the human cytomegalovirus (HCMV) | HFF cells, HCMV-luciferase reporter, 72 h; hits give low values | actives 4.5% (n = 410,000) | AID 1259415, 2018 | activity change, negative = inhibition, % at 57.5 µM; in the data active = activity change below about -60%; inconclusive = no clear call, values can overlap the other calls; inactive = above about -39%
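Human foreskin fibroblasts infected with luciferase-reporter HCMV at MOI 1 PFU/cell, compounds at two doses. Luciferase measured 72 h post infection; normalized to buffer-only basal and Salinomycin (10uM) controls.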
FMDV antiviral – High Throughput Screening for Foot and Mouth Disease Virus Antivirals. actives 1.2% (n = 410,000). AID 1159524, 2015. Potency, µM (doses to about 57.9 µM), actives largely listed as inhibitors. FMDV antiviral cell-based qHTS; calls by dose curve; tested in HEK293T cells; also: read-out not given here; nearly all actives have a fitted effect of over 45% in size
VACV mCherry inh – qHTS for Stage-Specific Inhibitors of Vaccinia Orthopoxvirus: mCherry Reporter Primary qHTS | Vaccinia virus mCherry reporter infection, fluorescence | Potency, µM (top dose mostly 36.5 µM), most hits filed as inhibitors | actives 0.63% (n = 310,000); calls by dose curve; tested in A549 cells; also: nearly all actives have a fitted effect of over 35% in size
VACV Venus inh – qHTS for Stage-Specific Inhibitors of Vaccinia Orthopoxvirus: Venus Reporter Primary qHTS; Vaccinia virus Venus reporter expression, fluorescence; Potency, µM (series often up to 36.5 µM), most hits filed as inhibitors; actives 0.46% (n = 330,000); AID 720580, 2013; calls by dose curve; tested in A549 cells; also: nearly all actives have a fitted effect of over 30% in size
Marburg entry inh – qHTS for inhibitors of binding or entry into cells for Marburg Virus; Marburg virus pseudotyped entry inhibition, cell reporter; Potency, µM (highest dose often 37.8 µM), usual class: inhibitors; actives 1.8% (n = 300,000); calls by dose curve; tested in HEK293 cells
A number is an active result; i = inactive; ? = inconclusive; nt = not tested or not shown; ! = not confirmed by another sample; [ ] = remark or other dose.

SMILES | Lassa entry inh | HCMV inh | FMDV antiviral | VACV mCherry inh | VACV Venus inh | Marburg entry inh
CCC(=N\NC(=O)COc1ccccc1OC)/C(CC)=N/NC(=O)COc1ccccc1OC | nt | i | ? | nt | nt | nt
O=C(Nc1cc(F)ccc1F)N1CCN(c2ccnc3cc(Cl)ccc23)CC1 | nt | -83 | 32µM | nt | nt | nt
Cc1ccsc1/C=C/c1ccc2cccc(O)c2n1 | ? | i | i | nt | nt | ?
Cc1onc(-c2ccccc2)c1C(=O)NC(=S)NNC(=O)c1ccccc1O | ? | -69.8 | ? | ? | ? | 3.16µM
COc1cc2nc(N(C)C)nc(NC3CCN(C)CC3)c2cc1OC | nt | nt | nt | i | ? | nt
CCCc1ccc(OCc2nc(-c3ccc(NC(=O)c4ccco4)cc3)no2)cc1 | 10µM | ? | i | ? | ? | ?
CN(C)c1ccc(-c2nc(NC3CCNCC3)c3ccccc3n2)cc1 | nt | nt | i | 11µM | 11µM | nt
Cc1cc(C)cc(NC(=S)NCCc2ccc(S(N)(=O)=O)cc2)c1 | i | i | i | i | i | i
CC(=O)N1CCc2cc(S(=O)(=O)N3CCN(c4ccc(C)cc4)C(C)C3)ccc21 (stereo not given) | i | ? | ? | ? | ? | ?
Cc1ccc(NC(C(=O)c2ccccc2)c2ccccc2)cc1 (stereo not given) | ? | -100 | i | ? | i | ?
CC[C@]12c3[nH]c4cc(-c5ccco5)ccc4c3CCN1C(=O)[C@@H](CC(=O)NCC13CC4CC(CC(C4)C1)C3)C[C@@H]2C(=O)N1CCN(C(=O)c2ccco2)CC1 | nt | i | ? | 7.1µM | ? | i
CC(Nc1ccc(-c2nc(-c3ccccn3)no2)cc1[N+](=O)[O-])c1ccccc1 (stereo not given) | i | i | i | i | i | i
CCN1C(C(=O)c2ccccc2)=C(OC(=O)COc2ccc(C)cc2)c2ccccc2S1(=O)=O | i | i | i | ? | ? | ?
CC(=O)CC1OC(=O)C(Br)=C1NCc1ccccc1 (stereo not given) | ? | ? | nt | i | i | 18µM
COc1ccc(C(=O)NCC(c2ccc(N(C)C)cc2)N2CCc3ccccc32)cc1OC (stereo not given) | i | ? | i | i | i | nt
Cc1cc(Cl)ccc1NC(=O)CN1C(=O)COc2ccc(S(=O)(=O)N3CCC(C)CC3)cc21 | i | i | i | i | i | nt
Cc1cc(C)n(CCc2nc(-c3ccc(-c4ccccc4)cc3)cs2)n1 | i | -65 | i | i | i | i
COc1ccc(C(=O)NN(C)c2nc(-c3ccccc3)nnc2C(F)(F)F)cc1 | i | i | i | i | i | i
CC(C)(C)c1ccc(-c2cc(-c3ccccc3O)[nH]n2)cc1 | ? | -95 | i | i | ? | ?
CC(C)OC(=O)c1ccc(NCc2cc(O)ccc2O)cc1 | 13µM | -63 | 6.3µM | ? | i | 2µM
CC(=O)c1ccc(C(=O)NCc2nc(-c3ccccc3NC(=O)c3cc(C)oc3C)oc2C)cc1 | nt | nt | i | i | i | nt
CCCn1c(=S)[nH]c2cc(C(=O)N3CCCC(C(=O)OCC)C3)ccc2c1=O (stereo not given) | i | i | 18µM | nt | nt | ?
CN(C)C1CCC(CC2CCc3ccccc32)CC1 (stereo not given) | nt | nt | nt | i | i | nt
COc1ccc(OC)c(C2CC(=O)c3c([nH]c(C(=O)OCc4ccc(C)cc4)c3C)C2)c1 (stereo not given) | i | i | i | i[7.34 µM] | i[7.34 µM] | ?
Fc1cnc(N2CCN(c3ccccc3)CC2)nc1N1CCN(c2ccccc2)CC1 | ? | ? | 20µM | i | i | ?
SMILES | Lassa entry inh | HCMV inh | FMDV antiviral | VACV mCherry inh | VACV Venus inh | Marburg entry inh
Cc1cc2oc(=O)c(CC(=O)NCCCN(C)C)c(C)c2c2occ(C(C)(C)C)c12 | ? | nt | i | 12.6µM | ? | ?
CCc1cccc(NC(=O)c2cc3c(=O)[nH]c4ccccc4c3n2C)c1 | i | -66 | ? | i | i | i
COc1ccccc1Cn1c(CNS(=O)(=O)c2c(C)cc(C)cc2C)nc2cccnc21 | ? | ? | i | i | i | nt
Cc1cccc(/C=C/c2nc3ccccc3c(=O)n2Cc2ccccc2)c1 | ? | -83.1 | ? | i | i | ?
CC(C)(C)SCCNC(=O)c1ccccc1 | ? | i | i | nt | ? | i
CC(C)[C@@H](C)/C=C/[C@@H](C)[C@H]1CC[C@@H]2[C@]1(C)CCC1[C@]23C=C[C@]2(C[C@@H](O)CC[C@]12C)N(c1cnccn1)O3 (stereo not given in full) | nt | i | nt | nt | nt | nt
CCOC(=O)N1CCC(NC(=O)CS(=O)(=O)Cc2nc(-c3cccc(Cl)c3)oc2C)CC1 | nt | -60 | i | nt | nt | nt
Cn1c(CCN2CCCCC2)nc2cc(NC(=O)COc3ccccc3)ccc21 | nt | -73 | i | nt | nt | nt
Cc1ccc(NC(=O)c2c(C)oc3ccc(O)c(CN4CCCCCC4)c23)cc1 | ? | -85 | ? | i[7.34 µM] | i[7.34 µM] | ?
O=C(Cc1csc(NC(=O)Nc2cccc(Cl)c2)n1)NCc1ccccn1 | i | i | i | ? | i | ?
c1ccc2c(c1)nnn2Cn1nnc2ccccc21 | nt | -63 | i | i | i | nt
COc1ccccc1CNC(=O)c1ccc2c(=O)n(CC3CCCO3)c(=S)[nH]c2c1 (stereo not given) | i | ? | i | i | i | i
CC1(C)Cc2ccccc2C(c2cc3ccccc3oc2=O)=N1 | i | -70 | i | nt | ? | i
Cc1ccc(C)c(Cn2c(=O)n(C(C)C)c(=O)c3oc4ccccc4c32)c1 | i | i | i | i | i | nt
CC(NCc1ccc(Cl)cc1)C(O)c1ccccc1 (stereo not given) | i | i | nt | i | i | ?
CCNC(=S)NNC(=O)c1cc(-c2ccc(OCC)cc2)nc2ccccc12 | 1.2µM | i | 13µM | nt | nt | ?
Cc1nn(-c2ccccc2)c(C)c1CC(=O)NCC1Cc2cc(F)cc(-c3cccnc3)c2O1 (stereo not given) | nt | nt | i | i | i | nt
COc1cccc(NC(=O)c2oc3ccccc3c2NC(=O)c2ccc(OC(C)C)cc2)c1 | i | i | i | i | i | i
COCCN1Cc2cc(C(=O)OC)c3c(c2C1=O)c1cc(F)ccc1n3C(=O)c1ccccc1 | nt | i | nt | nt | nt | nt
O=C1CCCC2=C1[C@H]1O[C@](c3ccsc3)(Cc3c1ccc1ccccc31)O2 | nt | nt | nt | nt | nt | i
Cc1ccc2nc3c(cc2c1)CN(Cc1ccco1)C(=NCC1CCCO1)S3 (stereo not given) | ? | -70 | i | i | i | i
CCS(=O)(=O)c1nc(S(=O)(=O)c2ccc(Cl)cc2)c(N2CCN(CCO)CC2)s1 | nt | -66 | i | nt | nt | nt
CCOC(=O)C1CCCN(C(=O)c2ccc3c(c2)N(Cc2cccc(Cl)c2)C(=O)c2ccccc2S3(=O)=O)C1 (stereo not given) | ? | -63 | i | i | i | nt
Cc1ccc(C(=O)Nc2nc3ccc(S(C)(=O)=O)cc3s2)s1 | ? | i | i | nt | nt | i
Cc1ccc(Cl)cc1N1CCN(C(=O)CN(C2CCCCC2)S(C)(=O)=O)CC1 | i | i | 14µM | ? | i | ?
SMILES | Lassa entry inh | HCMV inh | FMDV antiviral | VACV mCherry inh | VACV Venus inh | Marburg entry inh
Cc1ccc(C(=O)Nc2ccccc2C(=O)OCc2cc(=O)n3nc(C(C)C)sc3n2)cc1 | i | i | i | i | i | nt
COc1ccc(-c2ccc(/C=C(\NC(=O)c3ccccc3)C(=O)N3CCOCC3)o2)cc1 | i | -63 | i | ? | ? | ?
COc1ccc(N2CCN(C(=O)CSc3n[nH]c(-c4ccccc4Cl)n3)CC2)cc1 | i | i | i | i | i | nt
CN1CCCC(CC2c3ccccc3Sc3ccccc32)C1 (stereo not given) | nt | i | 40µM | i | i | nt
Cc1cccc(OCC(O)Cn2c(=N)n(CCN3CCCCC3)c3ccccc32)c1 (stereo not given) | ? | -62! | ? | ? | ? | 0.52µM
CCOC(=O)N=Nc1c(O)n(C)c2ccccc12 | i | i | i | i | i | ?
NC(=O)Cn1c(=O)n(CCCCCC(=O)NCc2ccc3c(c2)OCO3)c(=O)c2sccc21 | i | i | i | i | i | i
